These results are taken from the supplement of paper PMC9694430.

Holding throughout (assay): thermal shift delta Tm vs DMSO control; higher = stronger stabilization (binding)
Conditions in all cases: 12.5 µM; protein concentration 2 µM

Assay [1] deals with LOC_OS02G45750-cb003. The essentials:
(§1)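 Heating from 25°C to 95°C at 0.05°C/s, fluorescence was recorded for 19.5 μl wells of 2 μM E. coli-expressed, purified rice kinase domain in 100 mM potassium phosphate pH 7.5, 150 mM NaCl, 10% glycerol and 5 × SYPRO Orange with compound in DMSO. Boltzmann fits gave melting temperatures for this differential scanning fluorimetry assay. The shift reported is the mean of three replicates against the DMSO-only protein.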

Assay [2] concerns LOC_OS02G54510-cb004. The gist of the method:
as §1

Assay [3] relates to LOC_OS03G04050-cb001. The essentials: as §1
In assay [4] the test system is LOC_OS03G12390-cb001. The gist of the method:
as §1

Assay [5] deals with LOC_OS03G27990-cb004. The essentials: as §1
Assay [6] relates to LOC_OS03G50450-cb001. The essentials:
as §1

The subject of assay [7] is LOC_OS03G50810-cb003. The essentials:
as §1

Assay [8] deals with LOC_OS04G35114-cb001. The gist of the method:
as §1

Assay [9] relates to T1, LOC_OS04G38480-cb003.
T1 sequence (whole entry): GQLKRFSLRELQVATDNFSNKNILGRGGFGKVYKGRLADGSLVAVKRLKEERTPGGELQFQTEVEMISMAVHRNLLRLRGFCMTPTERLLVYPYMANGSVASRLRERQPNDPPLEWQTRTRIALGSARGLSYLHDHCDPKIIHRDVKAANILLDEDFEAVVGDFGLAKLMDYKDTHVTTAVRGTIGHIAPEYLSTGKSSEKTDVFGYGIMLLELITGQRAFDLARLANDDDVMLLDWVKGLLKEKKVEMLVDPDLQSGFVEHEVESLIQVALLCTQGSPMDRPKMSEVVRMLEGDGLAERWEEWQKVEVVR
The essentials:
as §1

Assay [10] has as its system T2, LOC_OS04G41100-cb001.
T2 sequence (whole entry): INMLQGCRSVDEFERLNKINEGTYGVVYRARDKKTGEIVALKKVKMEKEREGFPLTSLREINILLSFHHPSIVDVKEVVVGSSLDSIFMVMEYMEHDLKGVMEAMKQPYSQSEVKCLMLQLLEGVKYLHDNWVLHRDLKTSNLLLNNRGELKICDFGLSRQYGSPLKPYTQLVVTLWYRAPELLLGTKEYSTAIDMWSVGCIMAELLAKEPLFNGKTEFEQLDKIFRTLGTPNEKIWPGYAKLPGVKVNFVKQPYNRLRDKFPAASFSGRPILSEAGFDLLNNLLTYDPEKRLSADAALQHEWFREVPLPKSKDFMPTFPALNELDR
The gist of the method: as §1
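Also: purified Escherichia coli-expressed rice kinase domain construct.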

`CC(C)(C)c1nc(-c2cccc(NS(=O)(=O)c3c(F)cccc3F)c2F)c(-c2ccnc(N)n2)s1`: the “thermal shift delta Tm” value in assay [1] was found to be 2.7 °C; in assay [2], 2.41 °C; in assay [3] it was 0.43 °C; in assay [4], 0.52 °C; in assay [5] it was 0.49 °C; in assay [6], 1.42 °C. Moreover, the “thermal shift delta Tm” value in assay [7] was determined as 1.63 °C; in assay [8], 2.09 °C; in [9] it was 2.46 °C; in assay [10], 2.47 °C.

As for `Cn1c(Nc2ccc(C(F)(F)F)cc2)nc2cc(Oc3ccnc(-c4ncc(C(F)(F)F)[nH]4)c3)ccc21`, the “thermal shift delta Tm” value in assay [1] turned out to be 2.26 °C; in assay [2], 2.15 °C; in assay [3], 0.84 °C; in assay [4], 2.43 °C; in [5], 0.45 °C; in [6] it was 1.16 °C. The “thermal shift delta Tm” value in assay [7] came to 1.92 °C; in assay [8], 1.17 °C; in assay [9], 4.08 °C; in assay [10], 1.82 °C.

In the case of `CCOc1cc2ncc(C#N)c(Nc3ccc(OCc4ccccn4)c(Cl)c3)c2cc1NC(=O)/C=C/CN(C)C` [Neratinib (HKI-272)], the “thermal shift delta Tm” value in [1] turned out to be 4.68 °C; in [2], 0.16 °C; in assay [3], 0.41 °C; in [4], 0.55 °C; in [5], 1.01 °C; in assay [6], 0.39 °C. Besides, the “thermal shift delta Tm” value in assay [7] turned out to be 1.2 °C; in assay [8], 5.53 °C; in assay [9], 1.27 °C; in assay [10] it was 0.15 °C.

Regarding `CN(C)C[C@@H]1CCn2cc(c3ccccc32)C2=C(C(=O)NC2=O)c2cn(c3ccccc23)CCO1`, the “thermal shift delta Tm” value in assay [1] is -0.25 °C; in [2], 0.16 °C; in [3], 0.36 °C; in [4], 0.08 °C; in assay [5], 0.5 °C; in [6], -0.45 °C. The “thermal shift delta Tm” value in [7] was 1.85 °C; in [8], 6.19 °C; in assay [9], 2.42 °C; in assay [10], 0.73 °C.

As to `CCNC(=O)Nc1ccc(-c2nc3c(c(N4CCOC[C@@H]4C)n2)CCN(C2COC2)C3)cc1`, the “thermal shift delta Tm” value in [1] is 1.07 °C; in assay [2], 0.26 °C; in assay [3] it was 0.61 °C; in [4] it was -0.06 °C; in [5], 0.78 °C; in [6], 0.68 °C. In addition, the “thermal shift delta Tm” value in assay [7] is 0.23 °C; in [8] it was 0.56 °C; in assay [9], -0.03 °C; in [10], 0.46 °C.

As for `CS(=O)(=O)N1CCN(Cc2cc3nc(-c4cccc5[nH]ncc45)nc(N4CCOCC4)c3s2)CC1` [Pictilisib (GDC-0941)], the “thermal shift delta Tm” value in assay [1] turned out to be 0.86 °C; in assay [2] it was 0.25 °C; in assay [3], 0.28 °C; in [4], 0.14 °C; in assay [5] it was 0.17 °C; in assay [6], 0.22 °C. Also, the “thermal shift delta Tm” value in [7] is 1.56 °C; in assay [8] it was 1.73 °C; in assay [9], -0.11 °C; in [10], 0.72 °C.

As for `CC(C)NC[C@@H](C(=O)N1CCN(c2ncnc3c2[C@H](C)C[C@H]3O)CC1)c1ccc(Cl)cc1` [Ipatasertib (GDC-0068)], the “thermal shift delta Tm” value in assay [1] is 0.72 °C; in [2], 0.15 °C; in assay [3], 0.65 °C; in assay [4] it was -0.37 °C; in assay [5], 0.47 °C; in assay [6] it was 1.15 °C. Further, the “thermal shift delta Tm” value in assay [7] is 0.45 °C; in assay [8], 0.7 °C; in assay [9] it was 1.01 °C; in assay [10] it was 0.07 °C.

For `CC1Oc2cc(cnc2N)-c2c(nn(C)c2C#N)CN(C)C(=O)c2ccc(F)cc21` (stereo not given), the “thermal shift delta Tm” value in [1] was 1.05 °C; in assay [2], 0.8 °C; in assay [3] it was 0.3 °C; in assay [4] it was 6.42 °C; in assay [5], 0.12 °C; in assay [6], -0.13 °C. In addition, the “thermal shift delta Tm” value in assay [7] stood at 0.66 °C; in [8], 0.69 °C; in [9], 2.3 °C; in assay [10], 0.38 °C.

For `COc1cc(N2CCC(N3CCN(C)CC3)CC2)ccc1Nc1ncnc(Nc2ccccc2S(=O)(=O)C(C)C)n1`, the “thermal shift delta Tm” value in assay [1] is 1.85 °C; in assay [2], 0.1 °C; in assay [3] it was 0.24 °C; in assay [4], 1.69 °C; in [5], 0.28 °C; in assay [6], 0.36 °C. Besides, the “thermal shift delta Tm” value in assay [7] came out at 0.99 °C; in assay [8] it was 0.74 °C; in [9], 1.16 °C; in assay [10] it was 0.34 °C.
